# According to publication PMC6792352, “Limited Chemical Structural Diversity Found to Modulate Thyroid Hormone Receptor in the Tox21 Chemical Library” (Environmental Health Perspectives, 2019):
# Tested on: thyroid hormone receptor (endogenous TRα and TRβ)
# Set-up: species or system GH3-TRE-Luc (rat pituitary); GH3-TRE-Luc luciferase reporter, antagonist mode against 1 nM T3, loss of signal, qHTS
# Settings: read-out: Average AC50 (uM) GH3-TRE-Antag, antagonist mode, 1 nM T3, no GH3 cytotoxicity hit
row,SMILES,AC50 [µM]
1,COCc1c(C(C)C)nc(C(C)C)c(/C=C/[C@@H](O)C[C@@H](O)CC(=O)O)c1-c1ccc(F)cc1 [Cerivastatin sodium],13.7
2,COc1ccc(-c2coc3cc(O)cc(O)c3c2=O)cc1 [Biochanin A],67
3,O=C(/C=C/c1ccc([N+](=O)[O-])cc1)c1ccccc1 [4-Nitrochalcone],49.3
4,"O=C(O)COc1cc(Cl)c(Cl)cc1Cl [2,4,5-Trichlorophenoxyacetic acid]",70.6
5,CC(C)C(C(=O)OC(C#N)c1cccc(Oc2ccccc2)c1)c1ccc(OC(F)F)cc1 (centres unmarked) [Flucythrinate],32.5
